Growth data for 39 compounds are collected here from PubChem BioAssay (NCI).

About 83,000 compounds went through this panel and 20% of them were active in at least one assay; those are over-represented in the sample as a whole.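 96-well plates, one dose, 48 hours. Percent growth reported; active if below 10.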 Activity calls are given as the source filed them.

The first test concerns NCI/ADR-RES ovarian. In words: NCI-60 one-dose screen, 48 h (100 = growth as untreated, 0 = no growth, -100 = all killed). Particulars: 10 µM unless noted.
For the compound `CS(=O)(=O)Nc1ccc(C(=O)NC(C(=O)NO)c2ccc(-c3cccc(F)c3)cc2)cc1` (stereo not drawn), the growth was 66.6% (inactive).

Regarding `COc1cccc2c1C=C1CCCCC3=Cc4c(OC)cccc4OC13O2`, the growth is 16.5% (inactive).

Consider `COc1cccc(/C(C#N)=C/c2nc3c(N4CCOCC4)nc(Cl)nc3n2C)c1`, for which the growth is 25.9% (inactive).

Consider `NCCOc1ncccc1/C=C1\c2ccccc2-c2ccc(F)cc21`, for which the growth was 29.9% (inactive).

With `Cc1ccc2cccc(Oc3ccc(Nc4ncnc5onc(-c6ccccc6)c45)cc3)c2n1`, the growth is 87.3% (inactive).

As to `CCN1C(=O)N(c2ccccc2)C2Nn3c(s/c(=C4\C(=O)N(C(C)C)c5ccccc54)c3=O)=NC21` (stereo not drawn), the growth was 109% (inactive).

In the case of `c1ccc2c(c1)oc1cc3sccc3nc12`, the growth was 102% (inactive).

Consider `O=C1/C(=C/c2cccc(O)c2)COc2ccc(O)cc21`, for which the growth is 96.7% (inactive).

On to `COc1cccc(C(=O)Cn2cc(/C=C(\C#N)S(=O)(=O)c3ccccc3)c3ccccc32)c1`, for which the growth is 90.6% (inactive).

Regarding `CCOC(=O)C1=C(C)N=c2s/c(=C\c3ccccc3O)c(=O)n2C1c1ccc(OC)c2ccccc12` (stereo not drawn), the growth is 48.3% (inactive).

As for `Cn1c(/C=C(\C#N)c2ccccc2)nc2c(N3CCOCC3)nc(Cl)nc21`, the growth was 3.17% (active).

In the case of `O=S(=O)(Nc1ncccn1)c1ccc(NC2Nc3nc4ccccc4nc3S2)cc1` (stereo not drawn), the growth was 99.6% (inactive).

As for `COC(=O)C1(C)CCC[C@]2(C)[C@H]3C[C@H]4C(C(C)C)=C[C@]3(CC[C@@H]12)[C@H]1[C@@H]4[C@@H](OCC#CCN2CCOCC2)CC[C@@H]1OCC#CCN1CCOCC1` (stereo partly drawn), the growth is 74.9% (inactive).

In the case of `O=c1c2cc(F)ccc2sc2c(Nc3ccncc3)nc3ccccc3c12`, the growth is -9.24% (active).

Regarding `O=C(Cc1ccccc1)NC(c1ccc(Cl)cc1)c1c(O)ccc2ccccc12` (stereo not drawn), the growth was 9.15% (active).

As to `Cc1c(-c2noc(-c3ccc([N+](=O)[O-])cc3)n2)no[n+]1[O-]`, the growth was 96.2% (inactive).

Turning to `O=C(c1ccccc1)N(CCc1ccc(Cl)cc1)C(=S)N(C(=O)c1ccccc1)c1ccccc1`, the growth is 109% (inactive).

For `Cc1cc2c(c(C)c1Cl)C(=O)/C(=C/c1cccc([N+](=O)[O-])c1)O2`, the growth was 101% (inactive).

Take `CCN1C(=O)N(CC)C2C1NC(=S)N2/N=C/C=C/c1ccccc1OC` (stereo not drawn): the growth was 6.29% (active).

`O=C1Nc2ccccc2/C1=C/c1cccs1`: the growth was 91.8% (inactive).

For the compound `COC(=O)/C(=C\c1c(-c2ccccc2)[nH]c2ccccc12)S(C)(=O)=O`, the growth was -13% (active).

Take `C#CCn1cc(C=C2C(=O)N(C)C(=O)N(C)C2=O)c2cc(Cl)ccc21`: the growth is 107% (inactive).

For the compound `COc1ccc2occ(C3=C(c4c[nH]c5ccccc45)C(=O)NC3=O)c2c1`, the growth is 20.5% (inactive).

Turning to `O=C1/C(=C/c2ccc(O)cc2)COc2ccc(O)c(O)c21`, the growth is 27.2% (inactive).

Regarding `N#C/C(=C\c1c(-c2ccccc2)[nH]c2ccccc12)C(=O)c1ccccc1`, the growth was 6.15% (active).

For `CCCN1CCN(c2ccc3nc(-c4ccc5nc(-c6cc(OC)ccc6OC)[nH]c5c4)[nH]c3c2)CC1`, the growth is 111% (inactive).

Consider `O=C(NN1C(=O)CSC1c1ccc(Cl)cc1)c1[nH]c2ccc(F)cc2c1-c1ccccc1` (stereo not drawn), for which the growth is 43.3% (inactive).

On to `O=Cc1cc2ccccc2nc1Nc1nccs1`, for which the growth was 77% (inactive).

For the compound `COc1ccc(C2=Nn3c(NN)nnc3SC2)cc1`, the growth is 102% (inactive).

With `COC(=O)/C(=C\c1c(C)[nH]c2ccccc12)S(=O)(=O)c1ccccc1`, the growth is 4.6% (active).

With `COC(=O)C1(C)COP(=O)(Nc2ccc(OC)cc2)OC1` (stereo not drawn), the growth was 99.5% (inactive).

With `O=c1c2cccc(F)c2sc2c(N3CCNCC3)nc3ccccc3c12`, the growth is 42.6% (inactive).

In the case of `CCOc1ccc2nc(C)cc(Nc3ccc(Br)cc3)c2c1`, the growth is 95.4% (inactive).

For `COc1cccc2c(=O)c3c(sc12)c(NCCCNCCO)nc1ccccc13`, the growth is 60.6% (inactive).

As to `O=c1c(-c2nc3ccccc3[nH]2)cc2ccccc2n1Cc1cn(Cc2ccc(N3CCOCC3)cc2)nn1`, the growth is 68.8% (inactive).

Consider `Nc1nc(-c2cnccn2)nn1-c1nc2ccccc2s1`, for which the growth is 101% (inactive).

In the case of `COc1ccc(-c2cn3c(C(=O)Nc4ccccc4Cl)c(-c4ccccc4)c4c3n2CCCC4)cc1`, the growth was 81.7% (inactive).

For the compound `NCCNc1nc2ccccc2c2c(=O)c3cc(F)cc(Cl)c3sc12`, the growth was -44.9% (active).

On to `CNCCNc1nc2ccccc2c2c(=O)c3cccc(OC)c3sc12`, for which the growth was 37.5% (inactive).

The test system of the next test is T-47D breast. Described as above. The note with it: 10 µM unless noted.
Turning to `CS(=O)(=O)Nc1ccc(C(=O)NC(C(=O)NO)c2ccc(-c3cccc(F)c3)cc2)cc1` (stereo not drawn), the growth was 82.4% (inactive).

For the compound `COc1cccc2c1C=C1CCCCC3=Cc4c(OC)cccc4OC13O2`, the growth is 40.3% (inactive).

`COc1cccc(/C(C#N)=C/c2nc3c(N4CCOCC4)nc(Cl)nc3n2C)c1`: the growth was -44.5% (active).

As for `NCCOc1ncccc1/C=C1\c2ccccc2-c2ccc(F)cc21`, the growth is 21.2% (inactive).

With `Cc1ccc2cccc(Oc3ccc(Nc4ncnc5onc(-c6ccccc6)c45)cc3)c2n1`, the growth was 65.2% (inactive).

On to `CCN1C(=O)N(c2ccccc2)C2Nn3c(s/c(=C4\C(=O)N(C(C)C)c5ccccc54)c3=O)=NC21` (stereo not drawn), for which the growth is 102% (inactive).

In the case of `c1ccc2c(c1)oc1cc3sccc3nc12`, the growth was 101% (inactive).

With `O=C1/C(=C/c2cccc(O)c2)COc2ccc(O)cc21`, the growth is 86.8% (inactive).

Consider `COc1cccc(C(=O)Cn2cc(/C=C(\C#N)S(=O)(=O)c3ccccc3)c3ccccc32)c1`, for which the growth is 91.6% (inactive).

For the compound `CCOC(=O)C1=C(C)N=c2s/c(=C\c3ccccc3O)c(=O)n2C1c1ccc(OC)c2ccccc12` (stereo not drawn), the growth is 23.3% (inactive).

Turning to `Cn1c(/C=C(\C#N)c2ccccc2)nc2c(N3CCOCC3)nc(Cl)nc21`, the growth is -37.8% (active).

As to `O=S(=O)(Nc1ncccn1)c1ccc(NC2Nc3nc4ccccc4nc3S2)cc1` (stereo not drawn), the growth is 101% (inactive).

As to `COC(=O)C1(C)CCC[C@]2(C)[C@H]3C[C@H]4C(C(C)C)=C[C@]3(CC[C@@H]12)[C@H]1[C@@H]4[C@@H](OCC#CCN2CCOCC2)CC[C@@H]1OCC#CCN1CCOCC1` (stereo partly drawn), the growth was 64.5% (inactive).

As for `O=c1c2cc(F)ccc2sc2c(Nc3ccncc3)nc3ccccc3c12`, the growth was -3.72% (active).

On to `O=C(Cc1ccccc1)NC(c1ccc(Cl)cc1)c1c(O)ccc2ccccc12` (stereo not drawn), for which the growth was 10.8% (inactive).

Turning to `Cc1c(-c2noc(-c3ccc([N+](=O)[O-])cc3)n2)no[n+]1[O-]`, the growth is 104% (inactive).

With `O=C(c1ccccc1)N(CCc1ccc(Cl)cc1)C(=S)N(C(=O)c1ccccc1)c1ccccc1`, the growth was 61.7% (inactive).

For `Cc1cc2c(c(C)c1Cl)C(=O)/C(=C/c1cccc([N+](=O)[O-])c1)O2`, the growth is 98.4% (inactive).

In the case of `CCN1C(=O)N(CC)C2C1NC(=S)N2/N=C/C=C/c1ccccc1OC` (stereo not drawn), the growth is 65.9% (inactive).

Take `O=C1Nc2ccccc2/C1=C/c1cccs1`: the growth is -4.77% (active).

In the case of `COC(=O)/C(=C\c1c(-c2ccccc2)[nH]c2ccccc12)S(C)(=O)=O`, the growth is 27% (inactive).

Turning to `C#CCn1cc(C=C2C(=O)N(C)C(=O)N(C)C2=O)c2cc(Cl)ccc21`, the growth is 112% (inactive).

Regarding `COc1ccc2occ(C3=C(c4c[nH]c5ccccc45)C(=O)NC3=O)c2c1`, the growth is 57% (inactive).

Take `O=C1/C(=C/c2ccc(O)cc2)COc2ccc(O)c(O)c21`: the growth was 11.8% (inactive).

On to `N#C/C(=C\c1c(-c2ccccc2)[nH]c2ccccc12)C(=O)c1ccccc1`, for which the growth was 39% (inactive).

For `CCCN1CCN(c2ccc3nc(-c4ccc5nc(-c6cc(OC)ccc6OC)[nH]c5c4)[nH]c3c2)CC1`, the growth is 98.8% (inactive).

On to `O=C(NN1C(=O)CSC1c1ccc(Cl)cc1)c1[nH]c2ccc(F)cc2c1-c1ccccc1` (stereo not drawn), for which the growth is 52.1% (inactive).

With `O=Cc1cc2ccccc2nc1Nc1nccs1`, the growth is 77.5% (inactive).

Consider `COc1ccc(C2=Nn3c(NN)nnc3SC2)cc1`, for which the growth is 96.1% (inactive).

For the compound `COC(=O)/C(=C\c1c(C)[nH]c2ccccc12)S(=O)(=O)c1ccccc1`, the growth is 17.8% (inactive).

Regarding `COC(=O)C1(C)COP(=O)(Nc2ccc(OC)cc2)OC1` (stereo not drawn), the growth is 93.1% (inactive).

Consider `O=c1c2cccc(F)c2sc2c(N3CCNCC3)nc3ccccc3c12`, for which the growth is 36.3% (inactive).

In the case of `CCOc1ccc2nc(C)cc(Nc3ccc(Br)cc3)c2c1`, the growth was 97.1% (inactive).

Regarding `COc1cccc2c(=O)c3c(sc12)c(NCCCNCCO)nc1ccccc13`, the growth was 72.1% (inactive).

Consider `O=c1c(-c2nc3ccccc3[nH]2)cc2ccccc2n1Cc1cn(Cc2ccc(N3CCOCC3)cc2)nn1`, for which the growth is 71.4% (inactive).

With `Nc1nc(-c2cnccn2)nn1-c1nc2ccccc2s1`, the growth was 96.9% (inactive).

Take `COc1ccc(-c2cn3c(C(=O)Nc4ccccc4Cl)c(-c4ccccc4)c4c3n2CCCC4)cc1`: the growth was 78.9% (inactive).

Regarding `NCCNc1nc2ccccc2c2c(=O)c3cc(F)cc(Cl)c3sc12`, the growth is -45.6% (active).

In the case of `CNCCNc1nc2ccccc2c2c(=O)c3cccc(OC)c3sc12`, the growth was 54.4% (inactive).
